LYPLA2 inh: blocks human lysophospholipase 2, a PME1 counter-screen | O95372 | recombinant LYPLA2, FP-Rh probe fluorescence polarization | inhibition, % at 5.9 µM | hit rate 0.38% among 320,000;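 active means inhibition above the screen-wide mean plus 3 SD, limit set per campaign, cut at about 26% in these data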;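 further: 0% = LYPLA2 with DMSO and 100% = wells lacking LYPLA2 enzyme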
Target sequence (O95372 whole entry, looked up): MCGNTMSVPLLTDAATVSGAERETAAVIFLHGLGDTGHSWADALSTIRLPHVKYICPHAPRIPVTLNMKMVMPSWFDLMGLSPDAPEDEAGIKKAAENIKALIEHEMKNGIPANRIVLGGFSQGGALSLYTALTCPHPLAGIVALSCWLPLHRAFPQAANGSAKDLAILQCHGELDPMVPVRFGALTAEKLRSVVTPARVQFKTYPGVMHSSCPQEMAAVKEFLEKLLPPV
PAD4 inh: blocks human protein arginine deiminase 4; inhibition, % at 6.36 µM; recombinant PAD4, RCA probe fluorescence polarization; AID 485272; hit rate 0.41% among 330,000; Q9UM07;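 active means percent inhibition above a cutoff equal to the mean of all tested compounds plus 3 SD, cut at about 15% in these data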;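 further: 0% = PAD4 with RCA probe and DMSO and 100% = probe without PAD4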
Fam108B inh: blocks mouse Fam108B hydrolase in RBBP9 counter-screen. recombinant Fam108B, FP-Rh probe fluorescence polarization. inhibition, % at 9.51 µM. hit rate 0.33% among 300,000. AID 1947;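 active means inhibition above the screen mean inhibition plus 3 SD, computed separately per campaign, cut at about 18% in these data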;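 further: inhibitors lower polarization as less probe binds the enzyme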
GSTO1 counter: counter-screen for RBBP9 inhibitors: inhibitors of human GSTO1. P78417. recombinant GSTO1, activity-based probe fluorescence polarization. inhibition, % at 5.96 µM. hit rate 1.1% among 300,000;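 active means inhibition above the campaign mean inhibition plus 3 SD, cut at about 35% in these data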;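 further: 0% = GSTO1-1 with DMSO and 100% = wells lacking GSTO1-1 enzyme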
LYPLA1 inh: blocks human lysophospholipase 1, a PME1 counter-screen. recombinant LYPLA1, FP-Rh probe fluorescence polarization. inhibition, % at 5.9 µM. hit rate 0.16% among 320,000;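 active means inhibition above the mean of all tested compounds plus 3 SD, set per campaign, cut at about 14% in these data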;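 further: inhibitors block serine hydrolase probe labeling of LYPLA1 so polarization falls; 0% = enzyme with DMSO and 100% = wells lacking LYPLA1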
Target sequence (O75608 whole entry, looked up): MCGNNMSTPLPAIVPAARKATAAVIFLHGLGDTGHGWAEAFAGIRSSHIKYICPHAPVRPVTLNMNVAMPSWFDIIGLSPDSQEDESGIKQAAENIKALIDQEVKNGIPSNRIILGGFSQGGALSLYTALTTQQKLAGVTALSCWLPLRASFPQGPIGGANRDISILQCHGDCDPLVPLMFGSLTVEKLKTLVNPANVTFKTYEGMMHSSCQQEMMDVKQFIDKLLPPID
PME-1 inh: blocks human protein phosphatase methylesterase 1. hit rate 0.53% among 320,000. inhibition, % at 5.9 µM. recombinant PME-1, FP-Rh probe fluorescence polarization;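 active means inhibition above the campaign mean of all compounds plus 3 SD, cut at about 26% in these data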;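 further: competitive labeling of PME-1 active site by serine hydrolase directed probe; 0% = PME-1 with DMSO and 100% = wells lacking PME-1 enzyme; inhibitors block probe labeling so polarization falls and inhibition rises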
GSTO1 inh conf: confirmation of human GSTO1 inhibitors; shares compounds with GSTO1 counter; recombinant GSTO1, probe fluorescence polarization; inhibition, % at 5.96 µM; hit rate 54% among 2,400; AID 2176;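 active means inhibition above the primary screen's cutoff, its mean inhibition plus 3 SD, cut at about 35% in these data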;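 further: loss of polarization as inhibitors block binding of rhodamine sulfonate ester activity probe; 0% = GSTO1 with DMSO and 100% = wells lacking GSTO1 enzyme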
GSTO1 recomb ABPP: inhibitors of recombinant human GSTO1. shares compounds with GSTO1 counter. gel ABPP SE-Rh probe fluorescence. inhibition, % at 1 µM. hit rate 30% among 130. AID 463110;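 active means inhibition of the enzyme GSTO1 above about 75%, limit read from the data; inactive means inhibition below that limit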
* = called active by the depositor. The list is not random: actives were taken first. Their share in the collection is about 1.7%.

Screening Cc1ccc(N(C)S(=O)(=O)c2cccc(C(=O)NCC(c3cccs3)N3CCOCC3)c2)cc1 (centres undefined) returned LYPLA2 inh -1.5, PAD4 inh -0.7, Fam108B inh 0.2, GSTO1 counter 4.6, LYPLA1 inh 0.3 and PME-1 inh -0.9.
Cc1cc2c(NC(=O)CC(C)(C)CC(=O)O)cccc2nn1 was read as LYPLA2 inh 2.2, PAD4 inh -0.5, Fam108B inh 3.7, GSTO1 counter 42.5*, LYPLA1 inh -0.3, PME-1 inh -6.7 and GSTO1 inh conf 6.7.
For CC1=NN(c2nc(-c3ccc(C)cc3)cs2)C(=O)C1N=Nc1cccc(O)c1 (centres undefined) the results were LYPLA2 inh -7.5, PAD4 inh -9.0, Fam108B inh 17.0, GSTO1 counter 14.1, LYPLA1 inh -9.0 and PME-1 inh 10.0.
O=C(c1ccc(OC2CCN(CCO)CC2)cc1)N1CCCC1 was read as LYPLA2 inh 5.7, PAD4 inh 0.9, Fam108B inh 0.0, GSTO1 counter 1.9, LYPLA1 inh -0.3 and PME-1 inh 3.7.
Screening CCCOc1ccc(N)cc1N returned LYPLA2 inh -0.8, PAD4 inh 49.3*, Fam108B inh 17.5, GSTO1 counter 78.0*, LYPLA1 inh -6.2, PME-1 inh 12.5 and GSTO1 inh conf -14.2.
For COC(=O)CCCC1=CC2=C(c3ccccc3)C(=O)C(C)(OC(=O)C3CCCC3)C(=O)C2=CN1Cc1ccc(OC)cc1 (centres undefined) the results were LYPLA2 inh 4.7, PAD4 inh -2.7, Fam108B inh 4.3, GSTO1 counter 40.7*, LYPLA1 inh -2.1, PME-1 inh -0.4 and GSTO1 inh conf 10.2.
For CC1Oc2cc3oc4c(O)c(O)ccc4c(=O)c3c(O)c2C1(C)C (centres undefined) the results were LYPLA2 inh -26.0, PAD4 inh -1.8, Fam108B inh -11.0, GSTO1 counter 44.6*, LYPLA1 inh -19.8, PME-1 inh 4.8 and GSTO1 inh conf 5.7.
For C=CCN=c1scc(C)n1/N=C/c1ccc(O)c(O)c1 the results were LYPLA2 inh -6.1, PAD4 inh -3.6, Fam108B inh 1.5, GSTO1 counter 95.5*, LYPLA1 inh -6.4, PME-1 inh -3.3 and GSTO1 inh conf 8.6.
Screening Nc1ncnc2oc(-c3ccco3)c(-c3ccco3)c12 returned LYPLA2 inh -4.0, PAD4 inh 3.4, Fam108B inh 16.0, GSTO1 counter 55.6*, LYPLA1 inh -6.6, PME-1 inh 3.3 and GSTO1 inh conf 19.8.
`Cc1cc(C)nc(NN=C(c2ccccc2)c2ccccc2)n1` gave LYPLA2 inh -0.8, PAD4 inh -6.0, Fam108B inh -3.9, GSTO1 counter -1.6, LYPLA1 inh -1.2 and PME-1 inh -6.0.
`CCCC(=O)N(Cc1cc(=O)[nH]c2ccccc12)c1ccc(OC)cc1` gave LYPLA2 inh -1.0, PAD4 inh 10.9, Fam108B inh 1.3, GSTO1 counter -4.7, LYPLA1 inh 0.5 and PME-1 inh 0.1.
Screening O=C(Cc1cc(=O)[nH][nH]1)N/N=C/C(Cl)=C/c1ccccc1 returned LYPLA2 inh 0.9, PAD4 inh 6.8, Fam108B inh 1.2, GSTO1 counter 54.0*, LYPLA1 inh -1.8, PME-1 inh 3.1 and GSTO1 inh conf 19.9.
For CC(NC(=O)C1CC1)C(c1cccs1)N1CCOCC1 (centres undefined) the results were LYPLA2 inh 9.1, PAD4 inh -3.3, Fam108B inh -3.2, GSTO1 counter 85.0*, LYPLA1 inh 1.9, PME-1 inh 1.2 and GSTO1 inh conf 7.2.
For Cc1ccc(C(=O)N/C(=C\c2ccc(-c3ccccc3[N+](=O)[O-])o2)C(=O)NCCCN(C)C)cc1 the results were LYPLA2 inh 11.8, PAD4 inh -11.0, Fam108B inh 5.8, GSTO1 counter 43.7*, LYPLA1 inh 2.3, PME-1 inh 8.3 and GSTO1 inh conf 7.2.
CN(C)c1nc(N)c([N+](=O)[O-])c(N2CCCCCC2)n1 was read as LYPLA2 inh 6.0, PAD4 inh 1.2, Fam108B inh -2.1, GSTO1 counter -4.2, LYPLA1 inh 4.1 and PME-1 inh 3.9.
`O=c1[nH]c2ccccc2c2oc(CCl)nc12` gave LYPLA2 inh -1.7, PAD4 inh -1.9, Fam108B inh -0.8, GSTO1 counter 86.7*, LYPLA1 inh 1.4, PME-1 inh -8.4, GSTO1 inh conf 98.6* and GSTO1 recomb ABPP 69.0.
Screening CC(C)(C)c1ccccc1OCC(=O)NCc1ccccc1 returned LYPLA2 inh 7.6, PAD4 inh -3.5, Fam108B inh 4.4, GSTO1 counter 4.2, LYPLA1 inh 2.4 and PME-1 inh 4.6.
`Cc1cccc(NC(=O)/C(C#N)=C/c2ccccc2Cl)n1` gave LYPLA2 inh -6.9, PAD4 inh 6.2, Fam108B inh 11.1, GSTO1 counter 8.0, LYPLA1 inh 0.0 and PME-1 inh 1.1.
For COc1ccc([N+](=O)[O-])cc1/C=N/Nc1nc(N2CCCCC2)nc(N2CCCCC2)n1 the results were LYPLA2 inh -9.2, PAD4 inh -3.3, Fam108B inh -5.4, GSTO1 counter -0.2, LYPLA1 inh 0.0 and PME-1 inh -2.3.
CCN(CC)S(=O)(=O)c1cccc(-c2nnc(SCC(=O)c3cc(C)n(C)c3C)o2)c1 was read as LYPLA2 inh -4.3, PAD4 inh -0.1, Fam108B inh 0.6, GSTO1 counter -2.7, LYPLA1 inh -0.3 and PME-1 inh 3.9.
Screening O=C1CCC/C(=N/Nc2ccc(Cl)cc2)C1 returned LYPLA2 inh 7.8, PAD4 inh -10.2, Fam108B inh 9.3, GSTO1 counter 40.5*, LYPLA1 inh 2.4, PME-1 inh 7.0 and GSTO1 inh conf 6.9.
`CC1CC(=O)Nc2ccccc2N1C(=O)CSc1nnnn1C(C)C` (centres undefined) gave LYPLA2 inh 3.5, PAD4 inh -2.4, LYPLA1 inh -0.5 and PME-1 inh -4.8.
Screening Cc1ccc(N2C(=O)c3cccc4c(C(=O)O)ccc(c34)C2=O)cc1 returned LYPLA2 inh 7.9, PAD4 inh -3.8, Fam108B inh -4.1, GSTO1 counter -5.0, LYPLA1 inh 1.6 and PME-1 inh 1.7.
For NC(=S)Nc1ccc(C(F)(F)F)cc1Cl the results were LYPLA2 inh -1.5, PAD4 inh -1.0, Fam108B inh 0.4, GSTO1 counter 1.3, LYPLA1 inh -1.1 and PME-1 inh -2.8.
For CCCOc1ccc(C(=O)NNC(=S)NC(=O)c2cc(-c3ccc(Cl)cc3)nc3ccccc23)cc1 the results were LYPLA2 inh 0.9, PAD4 inh 7.7, Fam108B inh -6.2, GSTO1 counter 0.1, LYPLA1 inh -6.1 and PME-1 inh 0.9.

Source: PubChem (The Scripps Research Institute Molecular Screening Center)
